Laboratory results published in PubChem BioAssay AID1259319 (Sanford-Burnham Center for Chemical Genomics, 2017).
Hit rate of the full screen: of about 3,000 compounds, about 1,800 (60%) were called active.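 How the source made its calls: active means activation at or above a set limit, or at least 3 SD above the negative control mean; inactive means the rest.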 So high a share suggests a set chosen from earlier hits. Only a sample is shown.

target: Nuclear receptor subfamily 1 group D member 1 (Homo sapiens) (UniProt P20393); test: Rev-erbα–DNA interaction modulation, retest – biochemical, FITC-DNA, fluorescence polarization, single point, confirmation (AID 1259319); conditions: Rev-erb alpha FITC-DNA binding, 90 min, at 25 µM, hits give high values;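 further: 0% = 35 nM protein with DMSO and 100% = 750 nM protein high control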
Sequence (P20393 whole entry, looked up): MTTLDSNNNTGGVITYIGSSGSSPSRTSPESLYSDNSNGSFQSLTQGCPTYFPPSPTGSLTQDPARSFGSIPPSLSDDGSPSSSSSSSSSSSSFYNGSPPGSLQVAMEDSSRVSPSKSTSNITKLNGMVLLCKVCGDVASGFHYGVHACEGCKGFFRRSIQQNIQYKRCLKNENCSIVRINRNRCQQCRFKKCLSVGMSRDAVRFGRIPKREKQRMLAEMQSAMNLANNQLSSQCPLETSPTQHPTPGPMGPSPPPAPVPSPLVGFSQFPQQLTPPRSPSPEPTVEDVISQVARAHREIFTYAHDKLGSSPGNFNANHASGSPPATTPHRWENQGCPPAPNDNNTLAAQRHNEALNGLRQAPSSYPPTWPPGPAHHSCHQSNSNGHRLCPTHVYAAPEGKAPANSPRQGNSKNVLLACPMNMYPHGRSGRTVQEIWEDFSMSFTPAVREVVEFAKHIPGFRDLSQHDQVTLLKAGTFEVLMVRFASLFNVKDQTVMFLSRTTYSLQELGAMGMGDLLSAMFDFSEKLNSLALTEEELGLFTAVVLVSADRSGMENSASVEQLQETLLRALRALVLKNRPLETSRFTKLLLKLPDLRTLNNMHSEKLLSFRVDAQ

Compound	activation
O=C(COC(=O)c1ccccc1SCC(=O)NC1CCCCC1)NC1CCCCC1	86.9% (active)
Cc1cc2cc3c(cc2nc1SCC(=O)Nc1c(C)cccc1C)CCC3	16.2% (inactive)
COC(=O)Cn1c(=NC(=O)c2cc(OC)c(OC)c(OC)c2)sc2cc(OC)ccc21	14.3% (inactive)
CCOC(=O)c1sc(=NC(=O)c2ccc(Br)cc2)n(C)c1C	26.1% (active)
COc1ccc(CC(=O)Nc2ccc(-c3nnc(-c4ccc(C)cc4)o3)cc2)cc1	-0.593% (inactive)
O=C(NCc1ccc(Cl)cc1)c1cc2c(nc3sccn32)s1	19.2% (active)
CN1/C(=c2/s/c(=C3/C(=O)N(c4ccccc4)NC3=Nc3ccccc3)n(C)c2=O)C(C)(C)c2ccccc21	29.8% (active)
COc1ccccc1CC1(C)C(=O)Nc2ccc(OC(F)(F)F)cc21 (stereo unspecified)	60.9% (active)
CCCNC(=O)Nc1ccc2c(c1)C(=O)N(C)[C@H]1CC[C@H](CC(=O)NCC3CCCCC3)O[C@@H]1CO2	63.1% (active)
O=C(CCn1c(SCC(=O)c2ccccc2)nc2ccccc2c1=O)NCc1ccc(F)cc1	36.3% (active)
COc1nc(-c2ccc(Cl)cc2)ccc1-c1noc(-c2cccs2)n1	46.9% (active)
Cc1ccc(-n2nc3cc(C)c(NC(=O)c4cccnc4)cc3n2)cc1	0.139% (inactive)
COc1cc(OC)cc(-c2nc(=S)n3ccsc3n2)c1	2.77% (inactive)
CN(C)S(=O)(=O)c1ccc(N2CCCC2)c(C(=O)Nc2ccc(Br)cc2F)c1	10.4% (inactive)
CCCCNC(=O)CSc1nc2n[nH]c(C)c2c(=N)n1-c1cccc(Cl)c1C	26.6% (active)
COc1ccc(-n2nc(C(=O)NCC(=O)Nc3cccc(C)n3)c3ccccc3c2=O)cc1	10.2% (inactive)
CCOC(=O)c1c(NC(=O)CN2C(=O)NC3(CCC(C)CC3)C2=O)sc(C)c1CC (stereo unspecified)	11% (inactive)
CCCCCn1nnnc1C1c2ccccc2C(=O)N1Cc1ccco1 (stereo unspecified)	-8.88% (inactive)
CCN1C(=O)/C(=C\N2CCN(c3cccc(Cl)c3)CC2)SC1=S	204% (active)
NC(N)=Nc1nc2ccc(Br)cc2c(=O)[nH]1	21.2% (active)
CN1C(=O)c2cccc3c(N)ccc(c23)C1=O	225% (active)
COc1cccc(-c2ccc(C#N)c(SCC(=O)NCCc3ccc(Cl)cc3)n2)c1	13.2% (inactive)
CC(C)Cn1c(CN(Cc2ccccc2)Cc2ccccc2)nc2c1c(=O)n(C)c(=O)n2C	48.3% (active)
COc1ccc(C2=NN(C(=O)CSc3nc(=O)n4ccc(C)cc4n3)C(c3ccc(C)cc3)C2)cc1 (stereo unspecified)	4.15% (inactive)
Cc1cc(NC(=O)CSc2nc(C(C)C)nc3sc4c(c23)CCC(C)C4)no1 (stereo unspecified)	30.8% (active)
Cc1ccc(-c2nc3c(C)cc(Br)cn3c2Cc2ccccc2)cc1	14.9% (active)
